# Shiga inhibitor – blocks Shiga toxin action in Vero cells | Vero cells, Shiga toxin protein synthesis inhibition reporter | inhibition, % at 38.7 µM | hit rate 9.2% among 290,000; in the data active = inhibition mostly above about 28%, no sharp cut-off; inactive = mostly below about 43%; note: 0% is about no effect
# FMDV inh – foot and mouth disease virus antiviral activity; FMDV antiviral cell-based qHTS; Potency, µM (highest dose often 57.9 µM), for inactives: at the top dose activity change, negative = inhibition, actives largely listed as inhibitors; hit rate 1.2% among 410,000; AID 1159524; calls by dose curve; tested in HEK293T cells; note: read-out not given here; potency is the fitted concentration of half-maximal effect; % is set by controls: 0 for no effect and ±100 for the full control effect; nearly all actives have a fitted effect of over 45% in size
# CHX counter – affects cycloheximide protein synthesis inhibition readout, counter-screen; cell reporter, cycloheximide protein synthesis inhibition counterscreen; max response, %; hit rate 12% among 300,000; in the data active = max response mostly above about 13%, no sharp cut-off; inactive = mostly below about 14%; note: read at 38.3 µM for the half of the compounds with a filed dose; 0% is about no effect
# Sm TGR inh – inhibitors of Schistosoma mansoni thioredoxin glutathione reductase. Q962Y6. purified TGR, DTNB reduction, TNB absorbance 405 nm. Potency, µM (titrated, usually from 114 µM), without a hit: at the top dose activity change, negative = inhibition, usual class: inhibitors. hit rate 3% among 360,000. AID 485364; active = well fitted inhibition curve with a large enough effect; inconclusive = small, poorly fitted or top-dose-only effect; inactive = no such curve, though single readings can be large or run the other way; note: potency is the fitted concentration of half-maximal effect; % is set by controls: 0 for no effect and ±100 for the full control effect; nearly all actives have a fitted effect of over 60% in size
#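 First, TGR (20 nM dispensed) and NADPH were mixed with compound. Second, a 15 min room-temperature incubation followed. Third, further NADPH and then DTNB were added to start the reaction. Finally, TNB absorbance was monitored kinetically.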
# * marks the source's active call; other numbers are inactive results; ? = inconclusive; / = not tested or not shown. In the library only some 12% were active in any assay of this set; here they are far more common.
SMILES,Shiga inhibitor,FMDV inh,CHX counter,Sm TGR inh
N/C(=N/OC(=O)c1ccc(Cl)cc1)c1ncc([N+](=O)[O-])s1,66*,21%,26*,-6%
O=C(CSc1cn(CCNC(=O)c2c(F)cccc2F)c2ccccc12)Nc1ccccc1F,/,-8%,/,11%
Cc1ccc(C(=O)CSc2ncnc3ccccc23)o1,110*,8%,26*,4%
Cc1ccc(S(=O)(=O)n2nc(OC(=O)c3ccco3)cc2N)cc1,/,0%,/,/
CCCN(C(=O)/C=C/c1ccco1)c1c(N)n(Cc2ccccc2)c(=O)[nH]c1=O,-8,-21%,1,45µM*
COc1ccccc1CCN1COc2c(cc3c(C)c(C)c(=O)oc3c2C)C1,/,-7%,/,?
O=C(NCc1cccnc1)/C(=C\c1ccc(-c2cccc(Cl)c2)o1)S(=O)(=O)c1ccccc1,-14,18µM*,-13,18µM*
CCn1c(=O)c2cc(C(=O)Nc3cc(OC)c(OC)c(OC)c3)sc2c2ccccc21,/,?,/,-2%
CSc1nsc(SCC(=O)Nc2ccc(NC(C)=O)cc2)n1,38,1%,-4,-9%
CSCc1ccc(C(=O)N2CCCC(Nc3ccc4c(c3)OCCO4)C2)o1 (stereo unspecified),1,12%,0,28µM*
COc1ccc(CCN2CC(C(=O)N(C)Cc3ccc(C)o3)CCC2=O)cc1 (stereo unspecified),74*,37%,38*,0%
Cc1ccccc1NC(=S)NNC(=O)c1ccco1,52*,19%,32*,-2%
Cn1ccnc1SCC(=O)c1ccc(Br)cc1,60*,/,38*,3%
Cc1ccc(SCc2c(-c3ccccc3)nn(C)c2Cl)cc1,-1,?,-4,-18%
Cc1cc(/C=C2\SC(=S)NC2=O)c(C)n1C,-7,/,-3,?
O=C(NCc1ccco1)C(=O)NCC1OCCN1C(=O)c1ccc(Cl)cc1 (stereo unspecified),-7,12%,-2,18µM*
CCOc1ccccc1-n1nnc(S(=O)(=O)c2ccc(C)cc2)c1N,/,-21%,/,6%
CC(C)(C)C(=O)/C(=C/c1ccncc1)n1cncn1,-6,11µM*,6,/
CCOC(=O)c1ccc(NC(=O)CCNS(=O)(=O)c2cccs2)cc1,-1,25%,2,3%
CCc1ccc(N2C(=O)c3sc4nnc(-c5ccccc5)c(=O)n4c3C2=O)cc1,-11,0%,-4,10µM*
NS(=O)(=O)c1ccc(CCNC(=O)Cn2c(-c3cccs3)cc3ccccc32)cc1,/,-21%,/,0%
Cc1ccc(-c2nc(CS(=O)(=O)CC(=O)N3CC(C)CC(C)C3)c(C)o2)cc1 (stereo unspecified),7,?,-3,2.2µM*
C(=N\n1cnnc1SCc1ccccc1)/c1ccco1,-48,-20%,-3,22µM*
CN(C)c1cnn(-c2ccccc2)c(=O)c1Cl,146*,26%,43*,-2%
CCN(Cc1ccccc1)C(=O)CCc1nnc(CCCc2ccccc2)o1,57*,26%,22*,-5%
SMILES,Shiga inhibitor,FMDV inh,CHX counter,Sm TGR inh
CC(=O)Nc1cc(C(=O)N2CCSCC2)cc2ncn(CCc3ccccn3)c12,/,-11%,/,/
CCCN1C(=O)c2[nH]nc(-c3ccccc3O)c2C1c1cccc(OCc2ccccc2)c1 (stereo unspecified),/,-25%,/,23%
CN(C)c1ncc2nc(-c3ccc(Cl)cc3)c(=O)n(CCC#N)c2n1,/,-5%,/,/
CCN(CC)C(=O)c1ccc2c(c1)N(Cc1ccccc1F)C(=O)c1ccccc1S2=O (stereo unspecified),/,-7%,/,1%
COC(=O)c1ccccc1NC(=S)NC(=O)CC(C)C,-3,-18%,13,-23%
COCCCNC(=O)c1ccc(-n2c(-c3ccccc3)cc3c2CCC(C)C3)cc1 (stereo unspecified),/,-27%,/,10%
C=CCn1c(-c2ccc(C)cc2)nc2ccccc21,26,19%,9,-4%
Cc1cc(C)c(Cn2c3ccccc3c3cnn(CC(=O)NCCc4ccccc4)c(=O)c32)c(C)c1,/,0%,/,14%
COc1ccccc1OCC(=O)NC1CCCCCC1,42*,/,22*,?
COCC(=O)Nc1cc(C(=O)N2CCC(c3ccccc3)CC2)cc2nc(-c3ccccc3)n(C)c12,/,22%,/,/

# Screening results (PubChem BioAssay)
